FEN1 inh: human FEN1 inhibition; P39748; Recombinant FEN1 flap cleavage, fluorescence, 15 min; Potency, µM (doses to about 114 µM), without a hit: at the top dose activity change, negative = inhibition, actives largely listed as inhibitors; 390,000 tested, 0.35% active; further: on the % scale 0 is the no-effect control and ±100 the full control effect; nearly all actives have a fitted effect of over 65% in size
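Potency values derive from four-parameter Hill fits of normalized qHTS data. The reaction used 10 nM FEN1 preincubated 15 min at room temperature with compound, then 50 nM DNA substrate, read at 0 and 15 min.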
POLH inh: blocks human DNA polymerase eta activity; Q9Y253; recombinant Pol eta, fluorescent DNA replication assay; Potency, µM (series often up to 114 µM), for inactives: at the highest dose activity change, negative = inhibition, usual class: inhibitors; 390,000 tested, 1.2% active; AID 588591; further: on the % scale 0 is the no-effect control and ±100 the full control effect
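Pol eta at 10 nM preincubated with compounds 15 min at room temperature; reaction started with fluorescent substrate (50 nM final) and read kinetically at 0 and 10 min.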
POLB inh: DNA polymerase beta (human) inhibition; Pol beta primer extension/strand displacement, fluorescence kinetic; Potency, µM (top dose mostly 114 µM), without a hit: at the top dose activity change, negative = inhibition, actives largely listed as inhibitors; 340,000 tested, 1.3% active; further: on the % scale 0 is the no-effect control and ±100 the full control effect
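Preincubation: enzyme (10 nM) with compound, 15 min, RT. Reaction: substrate added to 50 nM final. Reads: 0 and 10 min. Analysis: normalized, Hill fit.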
TDP1 inh: blocks human tyrosyl-DNA phosphodiesterase 1; 350,000 tested, 0.28% active; Q9NUW8; Potency, µM (doses to about 130 µM), without a hit: at the highest dose activity change, negative = inhibition, actives largely listed as inhibitors; recombinant TDP1, AlphaScreen DNA substrate cleavage; AID 485290; further: on the % scale 0 is the no-effect control and ±100 the full control effect; nearly all actives have a fitted effect of over 40% in size
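Enzyme-compound mixtures sat 15 min at room temperature, followed by a 5 min reaction with 15 nM final substrate and 10 min with AlphaScreen beads. Recombinant human Tdp1 was used at 1 nM final.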
Pol iota inh: inhibitors of human DNA polymerase iota; Potency, µM (titrated, usually from 115 µM), for the others: at the top dose activity, negative = inhibition, usual class: inhibitors; Q9UNA4; AID 588590; Pol iota fluorescent replication assay, 10 min; 390,000 tested, 1% active
Target sequence (Q9UNA4 whole entry, looked up): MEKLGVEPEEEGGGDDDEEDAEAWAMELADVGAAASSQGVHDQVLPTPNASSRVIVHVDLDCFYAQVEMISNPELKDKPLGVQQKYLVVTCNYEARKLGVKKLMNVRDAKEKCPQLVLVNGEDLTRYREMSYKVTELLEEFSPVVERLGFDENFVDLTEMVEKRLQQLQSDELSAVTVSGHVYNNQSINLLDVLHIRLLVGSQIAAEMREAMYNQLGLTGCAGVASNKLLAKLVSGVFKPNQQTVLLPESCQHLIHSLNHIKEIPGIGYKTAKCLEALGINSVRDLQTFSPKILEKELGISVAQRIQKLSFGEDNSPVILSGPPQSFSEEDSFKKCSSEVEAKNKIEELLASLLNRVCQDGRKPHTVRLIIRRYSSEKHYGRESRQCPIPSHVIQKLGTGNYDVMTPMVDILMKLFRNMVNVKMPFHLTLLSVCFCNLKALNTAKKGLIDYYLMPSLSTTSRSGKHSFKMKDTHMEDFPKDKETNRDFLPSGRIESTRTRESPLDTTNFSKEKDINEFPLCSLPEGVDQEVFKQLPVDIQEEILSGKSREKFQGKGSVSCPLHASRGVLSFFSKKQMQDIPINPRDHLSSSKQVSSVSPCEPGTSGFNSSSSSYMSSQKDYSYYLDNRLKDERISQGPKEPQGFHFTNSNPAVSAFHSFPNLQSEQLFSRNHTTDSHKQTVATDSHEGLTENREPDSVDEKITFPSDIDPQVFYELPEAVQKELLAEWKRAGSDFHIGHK
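Fluorescent replication assay read twice, at 0 min and 10 min after adding 50 nM (final) substrate. Enzyme (10 nM) and compounds were first incubated 15 min at room temperature; enzyme-free buffer wells were negative controls.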
Pol kappa inh: DNA polymerase kappa (human) inhibition; 400,000 tested, 0.53% active; Q9UBT6; Potency, µM (series often up to 107 µM), for the others: at the highest dose activity, negative = inhibition, most hits filed as inhibitors; purified Pol kappa, fluorescent DNA synthesis assay, 10 min; further: on the % scale 0 is the no-effect control and ±100 the full control effect
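Readout: fluorescence, taken kinetically at 0 and 10 min. Conditions: 10 nM Pol kappa, 15 min RT compound preincubation, 50 nM substrate final. Controls: enzyme-free buffer wells.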
The depositor's hits bear a star; ? = inconclusive; . = no result shown; [ ] = dose if it differs, or a comment. Sampled rows, rich in hits. Any-hit rate of the full collection: about 2.4%. The call rests on the fitted dose curve; in most records, active means well fitted curve in the direction sought with a large enough effect; inconclusive means small, poorly fitted or top-dose-only effect, or another doubt; inactive means no such curve, though single readings can be large; an effect the other way counts as inactive or inconclusive. Potency means the concentration at half of the fitted maximal effect.

SMILES	FEN1 inh	POLH inh	POLB inh	TDP1 inh	Pol iota inh	Pol kappa inh
Nc1ccc2cccc(O)c2c1	-11%	22µM*	.	.	13µM*	79µM*
CN1CCN(CCCNc2nc3ccccc3c3nc(-c4ccccc4)nn23)CC1	?	9%	.	.	18%	-2%
CC(=O)c1ccc(NC(=O)Cn2c(=O)nc(-c3ccccc3)c3ccccc32)cc1	11%	-10%	-18%	1%	71µM*	-9%[60.1 µM]
CNC(=S)N/N=C/c1ccc(-c2ccc(Cl)c([N+](=O)[O-])c2)o1	-6%	0%	8.9µM*	?	14%	-6%
COc1cccc2c(N/N=C/c3ccc(O)c(O)c3)cc(C)nc12	-13%	-9%	20µM*	4%	?	-31%
COc1ccc(OC)c(/C=C2\SC(=S)N(NS(=O)(=O)c3ccc(C)cc3)C2=O)c1	-17%	79µM*	?	.	37%	-27%
CCc1ccc(/C=C2/SC(=S)N(CCC(=O)Nc3cccc(C(=O)O)c3)C2=O)cc1	-25%	-10%	?	28µM*	-27%	-2%
CC(=O)Nc1cccc(OCC(=O)Nc2sccc2C(N)=O)c1	-18%	?	0%	3%	50µM*	-31%
CC(=O)NN1C(=O)c2ccc(Oc3ccc4c(c3)C(=O)N(NC(C)=O)C4=O)cc2C1=O	.	.	11µM*	4%	.	.
CC(=O)N1N=C(c2ccc(C)cc2)OC1c1ccc(Br)cc1 (configuration not stated)	-11%	-5%	5%	-3%	62%	-15%
CN(C)c1ccc(C=Nc2ccccc2C(N)=O)cc1	6%	-3%	-4%	-12%	89µM*	-11%
CC1CCCC(NC(=O)COC(=O)/C=C/c2ccco2)C1C (configuration not stated)	-6%	-3%	.	?	71µM*	-26%
Cc1nc(-c2ccc(S(=O)(=O)Nc3ccc(C)c(C)c3)s2)cs1	.	.	.	1%	.	.
CCOC(=O)C1CCN(C(=O)Nc2ccc3nc(-c4ccco4)c(-c4ccco4)nc3c2)CC1	?	2.8µM*	1.6µM*	35µM*	2.8µM*	16µM*
O=C(O)CCn1c2c(c3ccccc31)C[C@H](NS(=O)(=O)c1ccc(F)cc1)CC2	.	.	.	.	.	3%[19.4 µM]
COc1ccc(C2Nc3ccccc3C(=O)N2Cc2ccco2)cc1COc1c(C)cccc1C (configuration not stated)	-13%	.	.	0%	25µM*	-16%
Cc1cccc(Oc2cc([N+](=O)[O-])cc3c2C(=O)Nc2ccccc2O3)c1	-5%	?	?	3%	79µM*	-17%
Cc1c(C(=O)O)cccc1-n1c(C)cc(/C=N/Nc2ccc([N+](=O)[O-])cn2)c1C	-15%	?	25µM*	-10%	50µM*	79µM*
COc1cccc(/C=C2/Sc3ccc(C(=O)NCCN4CCCCCC4)cc3NC2=O)c1	50µM*	-14%	-3%	3%	-14%	6%
Cc1ccc(NC(=O)N/C=C/c2ccco2)cc1	-15%	50µM*	22µM*	-13%	20µM*	50µM*
O=C(Nc1cccnc1Cl)c1cnn2c1NC(=C1CC1)C=C2C(F)F	10%	.	.	.	-3%	-7%
O=Cc1cccc(C=O)c1	-3%	.	.	.	-1%	-3%
Cc1cc(C)c2nc(-c3ccccn3)cc(C(=O)Nc3ccc(S(=O)(=O)Nc4cc(C)on4)cc3)c2c1	?	28µM*	50µM*	2%	?	?
O=C(CCl)c1ccc2[nH]c(=O)oc2c1	1%	45µM*	-21%	0%	?	-23%
COc1cccc(NC(=O)Cn2cc(C(=O)c3ccc(F)cc3)c(=O)c3cc(OC)ccc32)c1	4%	-4%	40%	4%	25%	6%
SMILES	FEN1 inh	POLH inh	POLB inh	TDP1 inh	Pol iota inh	Pol kappa inh
Cc1sc(NC(=O)C2c3ccccc3Oc3ccccc32)c(C(=O)OC(C)C)c1C	-15%	-19%	-1%	4%	-2%	-20%
CCc1ccccc1N1CC(C(=O)Nc2cc(S(=O)(=O)N3CCCC3)ccc2Cl)CC1=O (configuration not stated)	-9%	16µM*	.	-6%[56.1 µM]	50µM*	?
Cc1cccc(C)c1NC(=O)CSCC(=O)O	-4%	5%	1%	-2%	8%	-3%
c1ccc(-c2nn3c(Cn4nnc5ccccc54)nnc3s2)nc1	-22%	79µM*	18µM*	-7%	?	?
O=C(c1cnccn1)N1CCC2(CCCN(c3cccc(-c4ccccc4)c3)C2)CC1	.	.	.	.	.	7%[60.1 µM]
O=C(NCCO)c1ccc(Cl)c(Cl)c1	-13%	-3%	?	4%	21%	3%
CC(C)(C)c1cc(CN2CCN(CCO)CC2)cc(C(C)(C)C)c1O	-16%	-1%	0.89µM*	0%	-14%	0%
Clc1ccc(C2=C3CCCCn4c(-c5ccccc5)c[n+](c43)C2)cc1	1%	?	?	10%	11%	-11%
CCOc1ccccc1/C=C(\C#N)C(=O)Nc1cccc(C(=O)O)c1	-6%	-14%	-2%	.	?	2%
Cc1ccc2c(c1)NC(=O)c1cccnc1O2	16%	.	1%	0%	11%	-9%
COc1cccc(NC(=O)CSc2cc(C)c3ccccc3n2)c1	8%	.	-1%	.	36%	1%
O=C(CCCN1C(=O)/C(=C\c2cccs2)SC1=S)Nc1ccccc1O	.	-2%	.	.	.	.
COc1cc2c(NC3CCN(C)CC3)nc(N3CCN(C)CC3)nc2cc1OCCOCCN(C)C	?	.	.	.	-3%	-2%
OCCSc1nc(-c2ccccc2)nc2ccc(F)cc12	-26%	-16%	?	0%	79µM*	?
O=C(NCCCc1cnc[nH]1)NCCCN(Cc1ccc(Cl)cc1)c1ccc(Br)cn1	-5%	.	.	.	?	-10%
Cc1cccc(OCC(=O)OC(C)CN2CCCCC2)c1 (configuration not stated)	-5%	-11%	38%	35µM*	-15%	6%
CN(C(=O)COC(=O)c1ccccc1OCC(=O)Nc1ccc(Br)cc1)c1ccccc1	6%	.	.	.	-30%	-12%
COc1ccc(Nc2cc(C)nc3ccc(OC)cc23)cc1	?	-12%	22µM*	.	?	-22%
CCCN1C(=O)C2(c3ccccc31)c1c(oc3ccccc3c1=O)C(=O)N2CCCOC(C)C (configuration not stated)	-11%	-12%	19%	2%	-4%	-2%
CCCc1ccc(C(=O)NNc2ccc(F)cc2)cc1	-2%	-24%	-14%	9%	53%	2%
CCOc1cc(N2CCOCC2)c(OCC)cc1NC(C)C(=O)N1CCN(CC)CC1 (configuration not stated)	-32%	-7%	?	13µM*	13µM*	?
COc1cc(/C=C2\SC(=S)NC2=O)ccc1OS(=O)(=O)c1ccccc1	.	.	?	-5%	.	.
CCc1ccc2nc(N(CCCN(C)C)C(=O)c3ccc(S(=O)(=O)N(C)C4CCCCC4)cc3)sc2c1	79µM*	-23%	-18%	7%	-17%	?
